Reference: ChEMBL document CHEMBL4513216, “Probing the Open Global Health Chemical Diversity Library for Multistage-Active Starting Points for Next-Generation Antimalarials” (ACS Infect Dis, 2020)
Hit rate of the full screen: of about 69,000 compounds, about 8,600 (12%) showed an effect of 50% or more. For the sample, strong results were picked, then their nearest neighbours and some compounds at random.

The compounds below were run on Plasmodium berghei (assay: Screen against P. berghei liver stage (PbLuc), transformed with Luciferase, at 10uM). Details: tested at 10 uM.
Type: functional, HepG2

Structure (SMILES) | INHIBITION
CN(C)CCN(Cc1cccc(C(F)(F)F)c1)C(=O)c1cc[nH]n1 | 22.4%
NC(=O)COc1cccc(C(=O)NCc2ccc(Cl)s2)c1 | 3.03%
O=C(c1ccnc(N2CCOC(c3ccc(Cl)cc3)C2)c1)N1CCCC1 (stereo not given) | 73.5%
Cc1nc2c(Nc3cccc(C#N)c3)nc(N)nc2n1C | -42.8%
c1ccc2c(Cc3nnc([C@H]4CCN(C5CCCCC5)C4)o3)c[nH]c2c1 | 8.67%
Cc1cnc(C(=O)N2CCCN(Cc3cnn(C(C)C)c3)CC2)cn1 | 9.06%
Cn1nnc2c(N3CC(C(=O)NCCC4=CCCCC4)C3)ncnc21 | -19.1%
CC(=O)N1CCc2cc(Cl)cc(Cl)c2C1 | 37.7%
Cc1ccc(CC(=O)N(C)CC2(O)CCCN(c3ccccn3)C2)s1 (stereo not given) | -2.11%
O=C(NCC1CCC2(CCNCC2)CO1)c1ccno1 (stereo not given) | 5.36%
Cc1cc(CNCC2(O)CCOCC2)ccc1F | 76.8%
CCCc1cnc(C)nc1N1CCC(Cn2cc(CN(C)C)nn2)CC1 | -16.1%
Cc1cc(CN2CC[C@H]3C[C@@H](c4nccs4)O[C@@H]3C2)no1 | 57.9%
Cc1nc(S(=O)(=O)N2CCC3(CCCCC3)C2)cn1C | -9.2%
Cc1cc(CN2CCCC2)cc(Oc2ccc(C(F)(F)F)cn2)c1 | 61.9%
CCn1ncc(C(=O)NCc2ccc(C)c(OC)c2)c1C(F)(F)F | 46.7%
CCN(C)C[C@@H]1CN(S(=O)(=O)c2cccc(C#N)c2)C[C@@H]1CO | 36.2%
CCC1CCCCN1Cc1nc2c(cnn2C)c(=O)[nH]1 (stereo not given) | 25.1%
FC(F)C(F)(F)COCc1ncnn1-c1ccc2c(c1)OCO2 | -98.6%
O=C(Cc1c[nH]c(=O)[nH]c1=O)N1CCC2(CCC(=O)N(C3CC3)C2)CC1 | 58.2%
CC1CCCN(C(=O)Nc2ccc(F)c(C(N)=O)c2)C1 (stereo not given) | 23.6%
O=C(NCc1ccco1)N1CCCCC1c1nc(-c2ccncc2)no1 (stereo not given) | -31%
c1cnn(CC2CN(Cc3nc(C4CC4)no3)CCO2)c1 (stereo not given) | -12.2%
COc1cc(CNC(=O)N(Cc2ccc(F)cc2F)C2CC2)ccn1 | -15.5%
Fc1ccccc1Cn1c(C2CCNCC2)cc2cccnc21 | 52.55%
O=C([C@H]1C[C@@H]2[C@@H](C1)OCCN2CC1CC1)N1CCCC1 | 5.36%
O=C(Nc1ccccc1CCO)c1cccc(CN2CC[C@H](O)C2)c1 | 23.9%

Structure (SMILES) | INHIBITION
Cc1cc(O)n2nc(C3CCN(C(=O)c4ccccn4)CC3)cc2n1 | 7.55%
COc1cccc(-c2cnc(C3CCNCC3)cn2)c1 | -28.6%
CCc1nc(CN2CCCN(Cc3cnn(C)c3)CC2)no1 | 35.5%
Cc1cc(N2CCN(Cc3ccnn3C)CC2)cc(C2CCCN2)n1 (stereo not given) | 37.45%
CN(C)C(=O)CC1CC2(CCN(Cc3ccsc3)CC2)c2ccccc21 (stereo not given) | 64.2%
Cc1nn(C)c(C)c1C1CCCN1Cc1nc(-c2cccs2)no1 (stereo not given) | -2.53%
c1cncc(CN2CCC3(CC2)CC(c2cccnc2)CO3)c1 (stereo not given) | -35%
CC1CN(C)CCN1C(=O)c1ccn(-c2ccccc2)n1 (stereo not given) | 63.5%
CCCn1ncc(C(=O)NC2CCN(C3CCOCC3)CC2)c1C | 59.3%
COCC(=O)NC1CC2(CCN(Cc3ccco3)CC2)c2ccccc21 (stereo not given) | 32.4%
N#Cc1ccc(CNC(=O)NC2CCN(c3ncccn3)CC2)cc1 | 23.3%
CNC(=O)CN(C)C(=O)c1cc(Cl)c(I)cc1OC | 45.2%
CCOC(=O)CN1CCC2(CC1)CC(=O)c1ccc3ccccc3c1O2 | 31.2%
COCCN(Cc1ccco1)Cc1nc(-c2ccc(C)c(F)c2)no1 | -16.7%
Cc1cccc(OCc2ccc(C(=O)N3N=CCC3(O)C(F)(F)F)o2)c1 (stereo not given) | 69.2%
CC1CN(CCC(=O)NCCc2cccnc2)Cc2ccccc2O1 (stereo not given) | 26.1%
CC(Nc1ncnc2c1CCNCC2)c1nc2c(s1)CCCC2 (stereo not given) | 1.98%
CC1(C)CC(N2CCN(C3CCCC3)C(CCO)C2)CC(C)(C)C1 (stereo not given) | -2.98%
CNC(=O)[C@@]12CCO[C@@H]1CCN(Cc1cccc(C)c1)C2 | 38.1%
Cc1nc(CC(=O)N2CCCN(c3ccc(C#N)cc3)CC2)cs1 | -11.8%
COC1COC2(CCN(Cc3ccccc3F)CC2)C1 (stereo not given) | 3.25%
COCC(=O)N1CCN(Cn2nc(C)c(Br)c2C)CC1 | -36.4%
CS(=O)(=O)Nc1cccc(C(=O)Nc2ccc3c(c2)C(=O)NC3)c1 | -13.2%
COc1ccc(NC2(C(=O)N3CCCn4cncc4C3)CCCC2)cc1 | 18.5%
CN(Cc1ccccn1)C(=O)C(c1ccccc1)N1CCSCC1 (stereo not given) | 33.7%
Cc1cncc(NC(=O)c2ccc(CN3CCCC(C(N)=O)C3)cc2)c1 (stereo not given) | 23%
CN(C)CCN1CC(C(=O)N(C)Cc2cc3cc(F)ccc3[nH]2)CC1=O (stereo not given) | 52.2%

Structure (SMILES) | INHIBITION
CN1CCN(CCCNC(=O)c2nc3ccccc3c(=O)[nH]2)CC1 | 24.2%
O=C(Cc1cn2ccsc2n1)N1CCCC(n2cccn2)C1 (stereo not given) | -1.12%
O=C(CC1=CCCCC1)N1CCC(Cn2cc(CCO)nn2)CC1 | 58.5%
O=C(NCCc1cccnc1)Nc1cc(C(F)(F)F)c[nH]c1=O | -12.6%
Cc1ncc(CN2CCCC2)c2cc(C(=O)c3ccc(Br)cc3)oc12 | 44.5%
Cc1cc2c(N)nc(=O)n(CC(=O)Nc3ccccc3)c2s1 | 1.45%
CSc1ncc(CNC(C)c2cnn(-c3ccccc3)c2C)cn1 (stereo not given) | 36.7%
CN(Cc1cccc(C(N)=O)c1)c1ncc(C(N)=O)cc1Cl | 49.1%
Cc1ccc(CNC(=O)c2cc(C)n(C)n2)o1 | 35.75%
CCCN1C[C@@H]2CC[C@H]1CN(Cc1cccc(-n3cccn3)c1)C2 | 48.2%
CC(C)(N)C(=O)N1CCCC(C(=O)c2ccc(C(C)(C)C)cc2)C1 (stereo not given) | 36.8%
c1cnc(N2CC[C@@H](OCC3CC3)[C@@H]2Cc2cccnc2)nc1 | 64.3%
O=c1c(=CS(=O)(=O)Nc2ccc(Cl)cc2)[nH]c(=O)n2cccc12 | -51.6%
Cc1ccc(=O)n(CC2(O)CCN(Cc3cc(C)c(O)c(C)c3)CC2)n1 | 42.1%
CCn1ncc2c1C(COC)CN(Cc1cnn(C)c1)C2 (stereo not given) | 68.8%
CNS(=O)(=O)CCCn1nnc(-c2ccc(F)c(C)c2)n1 | -6.51%
Cc1nc(N2CCC3(CCOC3)C2)c2cc[nH]c2n1 (stereo not given) | 71.1%
COC(=O)CNC(=O)Cn1ccc2cccc(OC)c21 | 48.9%
CN1CCN(C(=O)c2ccc(=O)n(C)c2)c2ccccc21 | 50.4%
Cc1noc(C)c1-c1n[nH]c2c1CN(S(=O)(=O)c1cccs1)CC2 | 61.8%
CN1CCN(Cc2cn3c(n2)CN(C(=O)c2ccco2)CC3)CC1 | 17.4%
Cc1ccc(C(=O)N2CCCCC2CN(C)C)cc1 (stereo not given) | 21.8%
Cc1c[nH]c(CN2CCOC(c3ccc(Cl)c(Cl)c3)C2)c(C)c1=O (stereo not given) | 19.8%
O=C(CCc1nc(-c2ccccc2)no1)N[C@H]1COC[C@@H]1N1CCCC1 | -12.1%
O=C(NCCSc1ccccc1)[C@H]1CNC[C@@H](C(=O)N2CCOCC2)C1 | -1.09%
CCOc1ccc(CN2CCc3nc4ccsc4c(=O)n3CC2)cc1 | 28%
CCCc1nc(NCCCOC)c2c(n1)c(C)nn2CC | 29.18%

Structure (SMILES) | INHIBITION
Cc1cccc(C(=O)N2CCCSCC2CN2CCCC2)c1 (stereo not given) | -19.7%
O=C(O)c1cc(Br)cnc1OCC1CC1 | 14.4%
CC(NCC1=Cc2cc(Cl)ccc2OC1)c1nnc2n1CCCC2 (stereo not given) | 0.139%
CS(=O)(=O)N1C[C@@H]2C[C@H](C(=O)N3CCOCC3)[C@H](C1)O2 | 0.112%
Cc1ccc(CNC(=O)NCc2nccn2C)c(OC(C)(C)C)c1 | 43.5%
Cc1cn(-c2ccccc2)nc1NS(=O)(=O)c1cc(C(=O)O)sc1C | 8.38%
Cc1ccc(S(=O)(=O)N(C)CC(C)O)c(F)c1 (stereo not given) | 6.99%
CNc1ncc(CN(C)CCN2CCCCC2)cn1 | -61.5%
COc1c(CNCC(O)c2cccc(F)c2)c(C)nn1C (stereo not given) | -47.6%
CC(C)(C)CCCC(=O)Nc1ccnn1C1CCS(=O)(=O)C1 (stereo not given) | 46.6%
O=C(O)c1c[nH]c2cc(NS(=O)(=O)c3cccc(F)c3F)ccc12 | -10.1%
Cc1cc2nc(SCC(=O)N3CCCC3)n(Cc3ccco3)c(O)c-2n1 | 34.2%
CC(C)(C)CC(=O)N1CCc2sccc2C1 | -46.6%
CCC(CNC(=O)Nc1cnn(CC)c1)N1CCc2ccccc2C1 (stereo not given) | 7.67%
Cc1cc(F)ccc1N1CCCC(NC(=O)CCCn2ccnc2)C1 (stereo not given) | 70.1%
NC(=O)N1CCCN(C2CCc3ccc(F)cc32)CC1 (stereo not given) | 84.2%
COCCC(=O)NCCc1nc2cc(-c3ccc(OC)cc3)ncn2n1 | 23.5%
CC(C)=CCN1C[C@@H]2CC[C@H]1CN(C(=O)CCc1nnc(C)[nH]1)C2 | 41.2%
Cn1cnc2c(N3CCCC3)nc(C3CCN(CC4CC4)CC3)cc21 | -14.4%
CCO[C@H]1C[C@@H](O)C12CCN(C1CCN(c3ccccc3C)CC1)CC2 | 69.4%
CCOCCCNC(=O)c1cc(OC)c2ccoc2c1 | 6.11%
COCCN(CCN(C)C)C(=O)NC1CCc2ccccc2C1 (stereo not given) | -65.3%
CC(O)CN1CCC(CN(C)CCC(=O)NC2CCCCC2)CC1 (stereo not given) | 19.7%
COC1(CNC(=O)c2ccoc2)CCSC1 (stereo not given) | 14.2%
